Sampled rows, rich in hits. Any-hit rate of the full collection: about 0.51%.
Vif-APOBEC3G blk: inhibitors of Vif-APOBEC3G interaction | HeLa A3G-eYFP + Vif (tagged APOBEC3G with the HIV-1 protein that degrades it), YFP fluorescence, overnight | Potency, µM (series often up to 46.1 µM), usual class: inhibitors | 410,000 compounds, 0.076% hits | AID 602310; also: nearly all actives have a fitted effect of over 60% in size
Target sequence (Q9HC16 whole entry, looked up): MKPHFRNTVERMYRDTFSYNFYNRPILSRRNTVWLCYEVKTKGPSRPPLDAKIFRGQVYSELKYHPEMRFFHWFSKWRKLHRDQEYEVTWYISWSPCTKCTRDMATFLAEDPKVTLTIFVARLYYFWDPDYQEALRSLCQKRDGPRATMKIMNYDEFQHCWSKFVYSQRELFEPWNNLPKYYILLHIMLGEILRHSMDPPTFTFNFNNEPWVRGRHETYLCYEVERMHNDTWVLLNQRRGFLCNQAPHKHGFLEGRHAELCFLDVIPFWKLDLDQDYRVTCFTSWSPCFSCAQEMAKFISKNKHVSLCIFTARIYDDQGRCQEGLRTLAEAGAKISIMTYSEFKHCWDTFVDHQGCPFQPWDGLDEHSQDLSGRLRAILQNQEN
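HeLa cells stably expressing Vif and C-terminally eYFP-tagged A3G, seeded overnight at 37 deg C, then exposed to compound by pintool overnight at 37 deg C. Rise in yellow fluorescence (Ex 488/Em 500-530, Acumen) marks blocked Vif-driven A3G degradation.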
Epigenetic reg: derepresses silenced GFP reporter in murine cells. murine LDR cells, GFP reporter derepression, 30 h. Potency, µM (doses to about 53.9 µM), actives largely listed as activators. 280,000 compounds, 0.2% hits. AID 1865; also: nearly all actives have a fitted effect of over 60% in size
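GFP-positive cell count by laser-scanning cytometry (objects 20–120 um) after 30 h, 37 C compound exposure of murine LDR cells; reporter is CMV-GFP integrated at a silenced locus, inducible by HDAC or DNMT inhibitors.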
Vif-APOBEC3F blk: blocks the Vif interaction with APOBEC3F | HeLa A3F-eYFP + Vif (tagged APOBEC3F with the HIV-1 protein that degrades it), YFP fluorescence increase | Potency, µM (doses to about 46.1 µM) | 390,000 compounds, 0.2% hits | AID 602313; also: nearly all actives have a fitted effect of over 65% in size
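HeLa cells stably expressing A3F-eYFP plus Vif, plated and incubated overnight at 37 deg C, then exposed to compounds overnight at 37 deg C. Blocked degradation read as raised yellow fluorescence (Ex 488/Em 500-530).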
PINK1 expr mod: PINK1 expression modulation. PINK1 immunofluorescence, high-content cytometry, 24 h. Potency, µM (top dose mostly 76.6 µM), usual class: activators. 410,000 compounds, 0.2% hits. AID 624263; active = well fitted activation curve with a large enough effect; inconclusive = small, poorly fitted or top-dose-only effect; cell line not stated here; also: nearly all actives have a fitted effect of over 65% in size
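Readout is PINK1 immunofluorescence, quantified alongside mitochondrial, cell and nuclear markers by laser-scanning microplate cytometry. Cells from a stable line were exposed to compound titrations (5 concentrations) for 24 hours, with CCCP controls.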
Numbers stand for hits; – = inactive; ? = inconclusive; · = no result given; ! = a repeat was not active. Unless noted, calls follow the shape of the dose curve; as a rule, active = well fitted curve in the direction sought with a large enough effect; inconclusive = small, poorly fitted or top-dose-only effect, or another doubt; inactive = no such curve, though single readings can be large; an effect the other way counts as inactive or inconclusive.

SMILES	Vif-APOBEC3G blk	Epigenetic reg	Vif-APOBEC3F blk	PINK1 expr mod
CCC1CN(Cc2cn[nH]c2-c2ccccc2)Cc2cc(OC)ccc2O1 (stereo unspecified)	·	·	·	–
Nc1nonc1-c1nc2ccccc2n1CC(=O)Nc1cccc(C(F)(F)F)c1	?	?	25µM	–
COc1cccc(C(=O)NCc2nc(-c3cccc(NC(=O)c4ccoc4C)c3)oc2C)c1OC	·	·	·	–
CC/C(=N/Nc1cccc(Cl)c1)c1cnnc(SC)n1	–	?	?	20µM
Cc1c2ccccc2nc2c(F)c(NCCO)c(F)c(F)c12	?	–	?	–
Oc1cccc(Nc2nc(O)c(/C=C3\C=Nc4ccccc43)s2)c1	4.5µM	–	11µM	–
CCOc1ccc(N=C2NC(=O)S/C2=C\c2ccc(N(C)C)cc2)cc1	?	7.9µM	?	?
COc1ccc2c(c1)-c1nc(-n3ncc(C(=O)NCc4cccc(C)n4)c3C3CC3)ncc1CC2	·	·	·	–
CC(C)Cc1nc2cc(NS(=O)(=O)N(C)C)cc(C(=O)N3CC4(C)CC3CC(C)(C)C4)c2n1C (stereo unspecified)	·	·	·	–
CN1CCN(c2nc3ccccc3nc2NS(=O)(=O)c2ccc(Br)cc2)CC1	–	·	10µM	–
Cn1cccc1/C=C1\Cc2ccccc2C1=O	–	–	–	–
Cc1cc2c(cc1C)NC(CC(=O)Nc1cccc(C)c1C)C(=O)N2 (stereo unspecified)	–	–	–	–
CN=Cc1nc(-c2ccccc2)oc1O	–	–	–	–
CCN(CC)c1ccc(CNc2nc3ccccc3n2C(C)C)cc1	–	–	–	22µM
N#CC(C#N)=C(N)CSc1cccc[n+]1[O-]	–	8.9µM	?	–
O=C(O)CNC(=O)c1ccc2c(c1)OCCO2	–	–	–	13µM
COCCCNc1ncnc2sc(C(=O)N3CCOCC3)c(C)c12	·	·	·	–
Cc1nc2cc(NC(=O)[C@@H]3C[C@@H](Sc4ccccn4)CN3Cc3ccccc3F)ccc2s1	·	·	·	–
CC/C(=N/Nc1ccccc1)c1cnnc(-c2ccccc2)n1	–	–	–	?
COc1ccc(-n2c(CNC(=O)c3cccc(OC)c3OC)nnc2SC)cc1	·	·	·	–
O=[N+]([O-])c1ccc(C2=Nc3cc(Cl)ccc3OC2)cc1	–	–	25µM	?
C/C(=N/Nc1ccc([N+](=O)[O-])cc1)c1c[nH]c2ccccc12	?	·	6.3µM	–
COc1cc(=O)n2c(c1C(=O)N(C)Cc1nonc1C)CCN(Cc1cc(C)ccc1C)CC2	·	·	·	–
Nn1c(SCC(=O)NCc2ccccc2)nnc1C1CC1	–	–	–	5µM
Cc1cccc(/N=C/c2c(C)[nH]n(-c3ccccc3)c2=O)n1	–	–	–	–
SMILES	Vif-APOBEC3G blk	Epigenetic reg	Vif-APOBEC3F blk	PINK1 expr mod
Cc1c2ccccc2nc2c(F)c(NC(C)C)c(F)c(F)c12	?	?	13µM	–
CC(=O)Nc1ccc(NC(=O)C/C(C)=N/NC(N)=S)cc1	–	–	7.9µM	–
Cc1[nH]c2ccccc2c1/C=N/Nc1ccc([N+](=O)[O-])cc1	10µM	–	10µM	–
Cn1cccc1/C=C1\CC(C(C)(C)C)C/C(=C\c2cccn2C)C1=O (stereo unspecified)	7.9µM	2.8µM	?	?
COC(=O)CN1C(=O)S/C(=C/c2ccc(N3CCCCC3)o2)C1=O	–	?	?	8.9µM
Cc1c(CN2CCOc3ccc(C(C)(O)COc4ccccc4)cc3C2)cnn1C (stereo unspecified)	·	·	·	–
Cc1ccc(C2=NC(C(F)(F)F)(C(F)(F)F)c3c(n(-c4ccc(F)cc4)c(=O)[nH]c3=O)N2)cc1	–	–	–	40µM
COc1cccc(-c2ccnc(-n3ncc(C(=O)NCc4cccnc4)c3C3CC3)n2)c1	·	·	·	–
CCN(CC)C(=O)Cn1c(=O)n(-c2ccccc2)c(=O)c2c3c(sc21)CCC3	–	–	11µM!	–
CN1C(=O)N(C)c2ccc(C=O)c3cccc1c23	–	–	11µM	–
O=C(NC(=S)Nc1ccc(N2CCCCC2)c(Cl)c1)c1ccc2c(c1)OCCO2	–	–	10µM	–
COc1ccc(N2C(=O)[C@@H]3C[C@H]2CN3Cc2ccc3nccnc3c2)cc1Cl	·	·	·	–
COc1cc(=O)n2c(c1C(=O)N(C)Cc1nonc1C)CCN(Cc1ccccc1F)CC2	·	·	·	–
C[n+]1ccc(/C=C/c2ccc(C=S)cc2)c2ccccc21	?	·	·	45µM
Cc1[nH]n(-c2ccccc2)c(=O)c1C=Nc1ccc2[nH]c(=O)[nH]c2c1	–	?	–	35µM
COC1=C(OC)C(=O)C(Sc2ccc3ccccc3c2)=CC1=O	?	·	25µM	–
COc1ccc(C2CC(c3ccccc3)=NN2S(=O)(=O)c2ccccc2)cc1 (stereo unspecified)	–	?	?	–
Cc1cc(C)cc(NC(=O)C2CC23CCN(Cc2ccc4ncccc4c2)CC3)c1 (stereo unspecified)	·	·	·	–
Cc1onc(-c2ccccc2)c1C(=O)NCCN1Cc2ccccc2OC(c2ccsc2)C1 (stereo unspecified)	·	·	·	–
Cc1ccc(S(=O)(=O)Nc2nc3ccccc3nc2N2CCN(c3ccccc3F)CC2)cc1	–	–	–	–
CC(=O)c1ccc(F)c(-c2cc(C)cc3c2OC(CNC(=O)C2CCCCN2C)C3)c1 (stereo unspecified)	·	·	·	–
Cc1nc(C(=O)N(Cc2cc3ccc(F)cc3nc2N2CCC(O)CC2)CC2CCCO2)cs1 (stereo unspecified)	·	·	·	–
O=C(c1cccc(Cn2cccn2)c1)N1CCC(n2c(C3CCCO3)nc3cc(C(F)(F)F)ccc32)CC1 (stereo unspecified)	·	·	·	–
Cn1c(=O)c(/C=C/c2ccc(F)cc2)nc2ccccc21	–	–	?	–
Cc1ccc(NC(=O)C(=O)NCC(c2cccnc2)N2CCc3ccccc3C2)cc1 (stereo unspecified)	–	22µM	–	–
SMILES	Vif-APOBEC3G blk	Epigenetic reg	Vif-APOBEC3F blk	PINK1 expr mod
c1ccc(Cn2nnc3c(N4CCOCC4)ncnc32)cc1	–	–	–	–
O=S(=O)(Nc1nc2ccccc2nc1N1CCc2ccccc2C1)c1ccc(Cl)cc1	–	–	–	16µM
CCCCN(C)CC(O)Cn1cc(/C=C/C(=O)c2cccs2)c2ccccc21 (stereo unspecified)	?	–	28µM	–
CN1C2CCC1/C(=C/c1cccn1C)C(=O)/C2=C\c1cccn1C	?	–	22µM	–
CCc1ccc(N=Nc2ccc(O)c3[nH]cnc23)cc1	?	·	8.9µM	–
O=C(NC(c1cccnc1)C(F)(F)F)c1cnn(-c2nccc(-c3cccs3)n2)c1C1CC1 (stereo unspecified)	·	·	·	–
CSc1nnc(CCNC(=O)c2ccc(-c3cccc(F)c3)cc2)n1-c1ccc(F)cc1	·	·	·	–
COc1ccc(CN2CCOc3c(cc(-c4cccc(OC)n4)cc3OC)C2)c(O)c1	·	·	·	–
O=C(NCCc1ccncc1)c1cnn(-c2ncc3c(n2)-c2ccccc2CCC3)c1C1CC1	·	·	·	–

Compound activity as filed in PubChem.
